Data reported in PubChem BioAssay (Tox21).
A number with no mark means an inactive call. Results filed as inconclusive are left out. Entries that show only a call come without a potency. Activity calls are given as the source filed them. Unless noted, calls follow the shape of the dose curve; as a rule, active = well fitted curve in the direction sought with a large enough effect in the repeat runs; inconclusive = weak or mixed curves; inactive = no such curve, though single readings can be large; an effect the other way counts as inactive or inconclusive.

Key:
[1] = A CellTox Green Cytotoxicity Assay to monitor cytotoxicity in HepG2 cells - 0 hour (AID 1224882); also: nearly all actives have a fitted effect of over 35% in size
Procedure, shortened: (§1)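 Fluorescent DNA-binding dye, 600 HepG2 cells/well, 5 h preincubation then compound in DMSO; same plates read at 0–40 h, 37 C.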

[2] = A CellTox Green Cytotoxicity Assay to monitor cytotoxicity in HepG2 cells - 32 hour (AID 1224883); also: nearly all actives have a fitted effect of over 50% in size
Procedure, shortened: as §1

[3] = A CellTox Green Cytotoxicity Assay to monitor cytotoxicity in HEK293 cells - 8 hour (AID 1224884); also: nearly all actives have a fitted effect of over 35% in size
Procedure, shortened: (§2)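 Homogeneous no-lysis format: HEK293 cell suspension mixed with CellTox Green reagent, seeded, incubated 5 h at 37 C/5% CO2, then dosed by pintool with compound in DMSO.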

[4] = qHTS RealTime-Glo MT Cell Viability Assay in HepG2 cells - 16 hour (AID 1224885); also: nearly all actives have a fitted effect of over 50% in size
Procedure, shortened: (§3)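 Real-time, nonlytic viability: 600 HepG2 cells/well mixed with NanoLuc enzyme plus prosubstrate; 5 h settle, compound (DMSO) added by pintool; luminescence monitored over 40 h at 37 C.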

[5] = qHTS RealTime-Glo MT Cell Viability Assay in HEK293 cells - 24 hour (AID 1224886); also: top concentration of the series differs between compounds; nearly all actives have a fitted effect of over 50% in size
Procedure, shortened: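 Cells + reagent dispensed (600 cells/well, HEK293) → 5 h at 37 C/5% CO2 → 23 nL compound in DMSO pinned → 40 h at 37 C → luminescence read at 0, 8, 16, 24, 32, 40 h.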

[6] = qHTS RealTime-Glo MT Cell Viability Assay in HEK293 cells - 8 hour (AID 1224887); also: top concentration of the series differs between compounds; nearly all actives have a fitted effect of over 50% in size
Procedure, shortened: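 Measured as luminescence from the same continuously cultured HEK293 wells at successive time points (0, 8, 16, 24, 32, 40 h) after compound addition. Reagent present from seeding; dosing at 5 h; incubation 37 C.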

[7] = A CellTox Green Cytotoxicity Assay to monitor cytotoxicity in HEK293 cells - 16 hour (AID 1224888); also: nearly all actives have a fitted effect of over 35% in size
Procedure, shortened: as §2

[8] = qHTS RealTime-Glo MT Cell Viability Assay in HepG2 cells - 0 hour (AID 1224889); also: nearly all actives have a fitted effect of over 50% in size
Procedure, shortened: as §3

[9] = A CellTox Green Cytotoxicity Assay to monitor cytotoxicity in HepG2 cells - 8 hour (AID 1224890); also: nearly all actives have a fitted effect of over 45% in size
Procedure, shortened: as §1

[10] = qHTS assay to identify small molecule antagonists of the estrogen receptor alpha (ER-alpha) signaling pathway using the BG1 cell line in the presence of 0.1 nM 17-beta-estradiol - cell viability counter screen (AID 1259241); also: nearly all actives have a fitted effect of over 40% in size
Procedure, shortened: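 Live-cell protease activity (CellTiter-Fluor fluorescence, 30 min) was read in the same wells after VM7Luc4E2 cells had been exposed to compounds with 0.1 nM 17beta-estradiol for 22 hr at 37C.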

[11] = qHTS assay to identify small molecule antagonists of the androgen receptor (AR) signaling pathway using the MDA cell line in the presence of 0.5 nM R1881 - cell viability counter screen (AID 1259242); also: nearly all actives have a fitted effect of over 45% in size
Procedure, shortened: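 Human breast carcinoma MDA-kb2 cells, cultured without CO2, receive compounds alongside 0.5 nM (final) R1881 agonist. After 16 hr at 37C, viability is taken as live-cell protease signal.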

[12] = target: Estrogen receptor (Homo sapiens) (UniProt P03372); experiment: qHTS assay to identify small molecule antagonists of the estrogen receptor alpha (ER-alpha) signaling pathway using the BG1 cell line in the presence of 0.1 nM 17-beta-estradiol (AID 1259244); also: nearly all actives have a fitted effect of over 50% in size
Procedure, shortened: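 Seeding of stripped-serum-adapted VM7Luc4E2 cells, 24 h attachment, compound transfer, then 0.1 nM final 17beta-estradiol; after 22 h incubation, ONE-Glo reagent and luminescence reading.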

[13] = qHTS assay to identify small molecule HDAC inhibitors (AID 1259364);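 also: wild-type HCT-116 cells with endogenous class I/II HDAC activity; top concentration of the series differs between compounds; nearly all actives have a fitted effect of over 45% in size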
Procedure, shortened: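 After a 2 hr compound incubation (37C, 5% CO2), HCT-116 cells seeded at 1,500/well the day before received HDAC-Glo reagent; signal read as luminescence after 30 min at room temperature.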

[14] = qHTS assay to identify small molecule HDAC inhibitors - cell viability counter screen (AID 1259365)
Procedure, shortened: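 HCT-116 (wild type), 1,500 cells/well, overnight 37C/5% CO2; compound in DMSO 2hr; CellTiter-Glo 30min RT; luminescence read.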

[15] = qHTS assay to identify small molecule agonists of the sonic hedgehog signaling (Shh) pathway - cell viability counter screen (AID 1259366); also: nearly all actives have a fitted effect of over 50% in size
Procedure, shortened: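 CellTiter-Fluor fluorescence read-out, 1 hr at 37C, added after 23hr compound exposure. Cells: 3T3 Gli1-Luc, an NIH/3T3 clone with stably integrated Gli1-Luc reporter, plated 4hr before compound.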

[16] = qHTS assay to identify small molecule antagonists of the sonic hedgehog signaling (Shh) pathway - cell viability counter screen (AID 1259367); also: nearly all actives have a fitted effect of over 55% in size
Procedure, shortened: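 CellTiter-Fluor signal in conditioned medium-stimulated 3T3 Gli1-Luc cells, 23 hr compound exposure, 37C.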

[17] = qHTS assay to identify small molecule agonists of the sonic hedgehog signaling (Shh) pathway (AID 1259368; calls by dose curve;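 also: NIH/3T3-derived 3T3Gli1-Luc cells carrying a stable Gli1-driven firefly luciferase reporter; series mostly up to about 92 µM; nearly all actives have a fitted effect of over 15% in size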)
Procedure, shortened: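 Stable NIH/3T3 Gli1-Luc reporter clone; 24 hr cpd exposure after a 4 hr settling period; luminescence endpoint.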

[18] = qHTS assay to identify small molecule antagonists of the sonic hedgehog signaling (Shh) pathway (AID 1259369; calls by dose curve; also: nearly all actives have a fitted effect of over 45% in size; also: potency is read from the fitted curve at half-maximal effect)
Procedure, shortened: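 Gli1 transcriptional reporter (firefly Luc) in NIH/3T3 background, conditioned-medium activated. 24hr exposure, luminescence endpoint.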

[19] = qHTS assay to identify small molecule phospholipidosis (PLD) inducers (AID 1259344; active = well fitted curve in the direction sought with a large enough effect; an effect the other way counts as inactive or inconclusive)
Procedure, shortened: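 Accumulated phospholipid, stained red by LipidTOX during 24 h compound treatment of HepG2 cells at 37 C, is quantified from images as pit number and intensity, normalised per cell using Hoechst-stained nuclei.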

[20] = target: Androgen receptor (Homo sapiens) (UniProt P10275); experiment: qHTS assay to identify small molecule antagonists of the androgen receptor (AR) signaling pathway using the MDA cell line in the presence of 0.5 nM R1881 (AID 1259243); also: nearly all actives have a fitted effect of over 50% in size; also: potency is read from the fitted curve at half-maximal effect
Procedure, shortened: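 Cells: MDA-kb2 (MMTV-luc). Stimulus: 0.5 nM R1881. Time: 16 hr, 37C, no CO2. Detection: ONE-Glo luminescence after 30 min at RT.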

Estrogen receptor (Homo sapiens), sequence (P03372 whole entry, looked up): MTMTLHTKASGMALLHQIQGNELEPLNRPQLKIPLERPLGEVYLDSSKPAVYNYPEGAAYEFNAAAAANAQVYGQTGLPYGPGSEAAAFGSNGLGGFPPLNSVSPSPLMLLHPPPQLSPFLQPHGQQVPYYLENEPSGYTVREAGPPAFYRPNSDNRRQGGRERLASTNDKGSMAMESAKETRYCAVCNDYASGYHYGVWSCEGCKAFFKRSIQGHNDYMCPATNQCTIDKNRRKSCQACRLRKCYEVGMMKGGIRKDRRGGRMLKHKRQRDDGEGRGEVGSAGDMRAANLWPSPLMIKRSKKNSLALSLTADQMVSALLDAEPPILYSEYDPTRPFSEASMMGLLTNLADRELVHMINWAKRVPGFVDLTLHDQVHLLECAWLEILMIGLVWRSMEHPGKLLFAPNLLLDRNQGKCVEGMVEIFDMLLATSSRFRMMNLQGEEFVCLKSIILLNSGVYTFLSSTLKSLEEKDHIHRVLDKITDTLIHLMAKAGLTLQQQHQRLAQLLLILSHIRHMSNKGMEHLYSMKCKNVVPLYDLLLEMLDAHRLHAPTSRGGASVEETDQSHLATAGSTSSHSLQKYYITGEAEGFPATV
Androgen receptor (Homo sapiens), sequence (P10275 whole entry, looked up): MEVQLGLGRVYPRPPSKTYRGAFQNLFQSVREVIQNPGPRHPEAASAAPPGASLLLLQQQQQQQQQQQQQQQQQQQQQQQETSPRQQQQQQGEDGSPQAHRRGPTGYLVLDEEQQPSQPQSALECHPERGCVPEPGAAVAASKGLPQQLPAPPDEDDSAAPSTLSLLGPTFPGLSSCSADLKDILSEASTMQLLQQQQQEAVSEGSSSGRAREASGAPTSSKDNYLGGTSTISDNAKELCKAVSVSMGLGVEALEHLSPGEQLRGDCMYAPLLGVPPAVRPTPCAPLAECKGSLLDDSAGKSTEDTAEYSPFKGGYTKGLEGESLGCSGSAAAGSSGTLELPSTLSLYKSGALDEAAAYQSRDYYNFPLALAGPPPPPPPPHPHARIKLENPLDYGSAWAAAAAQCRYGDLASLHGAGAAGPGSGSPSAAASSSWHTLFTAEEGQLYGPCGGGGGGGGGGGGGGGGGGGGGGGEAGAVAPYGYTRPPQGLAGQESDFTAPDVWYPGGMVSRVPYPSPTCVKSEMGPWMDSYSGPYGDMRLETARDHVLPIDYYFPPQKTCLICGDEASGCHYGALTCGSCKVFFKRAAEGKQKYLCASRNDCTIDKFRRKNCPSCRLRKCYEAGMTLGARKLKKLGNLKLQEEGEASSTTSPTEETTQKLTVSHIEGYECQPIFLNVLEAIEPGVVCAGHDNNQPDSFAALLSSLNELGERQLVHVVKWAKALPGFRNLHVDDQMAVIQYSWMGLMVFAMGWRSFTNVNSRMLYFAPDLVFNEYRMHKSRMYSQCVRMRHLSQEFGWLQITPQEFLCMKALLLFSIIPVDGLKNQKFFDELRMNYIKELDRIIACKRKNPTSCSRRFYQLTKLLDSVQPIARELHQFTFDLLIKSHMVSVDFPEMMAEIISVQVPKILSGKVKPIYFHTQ

COC(=O)c1ccc2cc(C(=O)OC)ccc2c1
cytotoxicity [1]: -8.67% [at 15.8 µM] | cytotoxicity increase [2]: -17.5% [at 15.8 µM] | cytotoxicity increase [3]: -0.0057% [at 15.8 µM] | activity change, negative = cytotoxic [4]: 3.7% [at 15.8 µM] | activity change, negative = cytotoxicity [5]: -1.22% [at 15.8 µM] | activity change, negative = cytotoxicity [6]: 0.421% [at 15.8 µM] | activity change [7]: 2.83% [at 15.8 µM, active compounds read high] | activity change, negative = cytotoxicity [8]: 9.21% [at 15.8 µM] | cytotoxicity increase [9]: -0.23% [at 15.8 µM] | activity change, negative = cytotoxicity [10]: -8.86% [at 19 µM] | viability change, negative = cytotoxic [11]: 1.72% [at 19 µM] | activity change, negative = inhibition [12]: -28.1% [at 19 µM] | activity change, negative = inhibition [13]: -8.76% [at 19 µM] | activity change, negative = cytotoxicity [14]: -11% [at 19 µM] | viability change, negative = cytotoxic [15]: 0.624% [at 19 µM] | viability change, negative = cytotoxic [16]: -4.66% [at 19 µM] | activity change [17]: 6.39% [at 18.9 µM, active compounds read high] | Potency [18]: 9.93 µM (active)

CCN(CC)CC1CCCCN1CC(=O)N1c2ccccc2C(=O)Nc2cccnc21 (centres undefined)
Potency [1]: inactive | Potency [2]: inactive | Potency [3]: inactive | outcome [4]: inactive | Potency [5]: inactive | Potency [6]: inactive | Potency [7]: inactive | Potency [8]: inactive | Potency [9]: inactive | Potency [10]: inactive | outcome [11]: inactive | Potency [12]: inactive | outcome [19]: inactive | Potency [13]: inactive | outcome [14]: inactive | Potency [15]: inactive | Potency [16]: inactive | Potency [17]: inactive | Potency [18]: inactive

CCCOc1ccc2c(c1)CC[C@@H]1[C@@H]2CC[C@]2(C)C(OC)CC[C@@H]12 (some centres undefined)
Potency [1]: inactive | Potency [2]: inactive | Potency [3]: inactive | outcome [4]: inactive | Potency [5]: inactive | Potency [6]: inactive | Potency [7]: inactive | Potency [8]: inactive | Potency [9]: inactive | Potency [10]: inactive | outcome [11]: inactive | Potency [20]: 13.3 µM (active) | Potency [12]: inactive | Potency [13]: inactive | outcome [14]: inactive | Potency [15]: inactive | Potency [16]: inactive | Potency [17]: inactive | Potency [18]: inactive

OC[C@H]1O[C@@H](O[C@H]2[C@H](O)[C@@H](O)[C@H](O)O[C@@H]2CO)[C@H](O)[C@@H](O)[C@H]1O
Potency [1]: inactive | Potency [2]: inactive | Potency [3]: inactive | outcome [4]: inactive | Potency [5]: inactive | Potency [6]: inactive | Potency [7]: inactive | Potency [8]: inactive | Potency [9]: inactive | Potency [10]: inactive | outcome [11]: inactive | Potency [20]: inactive | Potency [12]: inactive | Potency [13]: inactive | outcome [14]: inactive | Potency [15]: inactive | Potency [16]: inactive | Potency [18]: inactive

CC(=O)O[C@H]1CC[C@@]2(C)C(=CC[C@@H]3[C@@H]2CC[C@]2(C)C(C(C)=O)=CC[C@@H]32)C1
Potency [1]: inactive | Potency [2]: inactive | Potency [3]: inactive | outcome [4]: inactive | Potency [5]: inactive | Potency [6]: inactive | Potency [7]: inactive | Potency [8]: inactive | Potency [9]: inactive | Potency [10]: inactive | outcome [11]: inactive | Potency [20]: 11.9 µM (active) | Potency [12]: inactive | Potency [13]: inactive | outcome [14]: inactive | Potency [16]: inactive | Potency [18]: inactive

CC1=C(CC(=O)O)c2cc(F)ccc2/C1=C\c1ccc(S(C)(=O)=O)cc1
Potency [1]: inactive | Potency [2]: inactive | Potency [3]: inactive | outcome [4]: inactive | Potency [5]: inactive | Potency [6]: inactive | Potency [7]: inactive | Potency [8]: inactive | Potency [9]: inactive | Potency [10]: inactive | outcome [11]: inactive | Potency [20]: inactive | Potency [12]: inactive | outcome [19]: inactive | Potency [13]: inactive | outcome [14]: inactive | Potency [16]: inactive | Potency [17]: inactive
